Data reported in PubChem BioAssay (NCI).
The panel holds about 83,000 compounds, 20% with a hit somewhere; the sample as a whole holds those more often.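 Growth was measured after 48 h exposure to one concentration of compound in 96-well plates. Values under 10 count as active.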 Calls of active or inactive are those of the source.

Assays:
Experiment in all cases: NCI-60 one-dose screen, 48 h (100 = growth as untreated, 0 = no growth, -100 = all killed)
Conditions in all cases: 10 µM unless noted
[1] = system: NCI-H23 lung
[2] = system: NCI-H226 lung
[3] = system: NCI-H322M lung
[4] = system: HOP-62 NSCLC
[5] = system: NCI-H460 lung
[6] = system: HOP-92 NSCLC
[7] = system: NCI-H522 lung
[8] = system: A549/ATCC NSCLC
[9] = system: 786-0 renal
[10] = system: DU-145 prostate
[11] = system: K-562 leukemia
[12] = system: MALME-3M melanoma
[13] = system: MDA-MB-231 breast
[14] = system: RXF 393 renal
[15] = system: SF-268 CNS
[16] = system: SF-295 CNS
[17] = system: SF-539 CNS
[18] = system: UACC-257 melanoma
[19] = system: M14 melanoma

Measured: growth

CN(C)c1ccc2cc(-c3ccccc3F)c(N)nc2c1
active: [7] -1.23% | [12] -22.1% | [16] 0.224% | [17] -16.4%
inactive: [1] 21.4% | [2] 59.3% | [3] 55.1% | [4] 37.4% | [5] 15.9% | [6] 32.3% | [8] 22.1% | [9] 34% | [10] 17.1% | [11] 13.5% | [13] 64.7% | [14] 19.1% | [15] 45.1% | [18] 45.7% | [19] 10.5%

Cc1cc(-c2noc(C(F)(F)F)n2)ccc1N1CCN(c2cc(C(=O)N(C)C)no2)CC1
inactive: [1] 55.6% | [2] 55.8% | [3] 101% | [4] 68.1% | [5] 75.7% | [6] 63.5% | [7] 57% | [8] 67.3% | [9] 80.4% | [10] 85.2% | [11] 33.1% | [12] 78.5% | [13] 69.6% | [14] 105% | [15] 82.2% | [16] 49.8% | [17] 86.1% | [18] 54% | [19] 81.5%

CCN(CC)CC(=O)Nc1cccc(C(=O)OC(C)C)c1
inactive: [1] 92.1% | [2] 96.5% | [3] 96.8% | [4] 92.2% | [5] 112% | [6] 82% | [7] 66.3% | [8] 93.7% | [9] 79.8% | [10] 109% | [11] 102% | [12] 99.5% | [13] 112% | [14] 112% | [15] 105% | [16] 95% | [17] 100% | [18] 106% | [19] 79.6%

N#Cc1c(NC(=O)c2ccc(Br)cc2)sc2c1CCCC2
inactive: [1] 65% | [2] 44.2% | [3] 52.1% | [4] 46.4% | [5] 14.3% | [6] 81.5% | [7] 22.6% | [8] 53.6% | [9] 46.1% | [10] 33.3% | [11] 15.9% | [12] 49.2% | [13] 44.9% | [14] 13.7% | [15] 61.7% | [16] 21.7% | [17] 10.5% | [18] 66.1% | [19] 17.3%

CC(C)(C)CC(C)(C)Nc1c(-c2ccc(-c3ccccc3)cc2)nc2cnccn12
inactive: [1] 91.5% | [2] 87.4% | [3] 81.5% | [4] 79.9% | [5] 80% | [6] 93.3% | [7] 37.5% | [8] 56.4% | [9] 80.6% | [10] 94.9% | [11] 62.7% | [12] 108% | [13] 90.6% | [14] 94.4% | [15] 81.5% | [16] 97.6% | [17] 90.5% | [18] 83.3% | [19] 89.2%

Cc1ccc(/C=C(\C#N)n2nnc3cc(Cl)c(Cl)cc32)cc1
active: [2] -9.44% | [6] -7.83% | [9] 5.73% | [10] 3.78% | [11] 6.41% | [13] -14.9% | [14] -33.5% | [16] -0.103% | [17] -13.1% | [19] -23%
inactive: [1] 24.8% | [3] 49.5% | [4] 33.8% | [5] 12.8% | [7] 17.3% | [8] 38.8% | [12] 44% | [15] 12% | [18] 50.3%

COc1ccc(/C=C(\C#N)n2nnc3ccccc32)cc1
active: [2] 1.15% | [5] 2.42% | [9] 7.4% | [10] -5.07% | [13] -14.5% | [14] -39.3% | [16] -3.98% | [17] -46.4% | [19] -11%
inactive: [1] 15.1% | [3] 25.8% | [4] 26.2% | [6] 24.7% | [7] 21.2% | [8] 19.5% | [11] 15% | [12] 44.1% | [15] 21.3% | [18] 77.5%

Nc1nc(Nc2ccc(Cl)cc2)nn1S(=O)(=O)c1ccc(-c2ccc(F)cc2)cc1
inactive: [1] 92% | [2] 84.4% | [3] 109% | [4] 84.3% | [5] 70.9% | [6] 75.7% | [7] 75.3% | [8] 71.9% | [9] 92.1% | [10] 88.7% | [11] 83.5% | [12] 113% | [13] 87.8% | [14] 92.3% | [15] 76.3% | [16] 99.1% | [17] 94% | [18] 107% | [19] 89.8%

C[C@@H]1C(=O)N(C[C@@H](Cc2ccccc2)NC(=O)OCc2ccccc2)[C@]1(Cc1ccccc1)C(=O)OCc1ccccc1
inactive: [1] 37.1% | [2] 36.3% | [3] 56.4% | [4] 67.3% | [5] 38.3% | [6] 30.1% | [7] 44.3% | [8] 22.8% | [9] 52.9% | [10] 78.3% | [11] 36.5% | [12] 24.9% | [13] 41.9% | [14] 34.8% | [15] 56.7% | [16] 21.4% | [17] 59.6% | [18] 19.7% | [19] 44.8%

COc1cc(/C=C2\C=C(c3ccccc3)N(CCc3ccccc3)C2=O)cc(OC)c1OC
inactive: [1] 74.1% | [2] 67.6% | [3] 70.1% | [4] 61.6% | [5] 76.1% | [6] 41.3% | [7] 65.7% | [8] 70.4% | [9] 11.7% | [10] 73.8% | [11] 94.2% | [12] 50.1% | [14] 72.3% | [15] 44.7% | [16] 53.3% | [18] 88.2% | [19] 73.6%
active: [13] 5.9% | [17] -17.2%

COc1ccc(C2CC(c3ccccc3)=NN2c2nc(C)c(C(C)=O)s2)cc1 (centres undefined)
inactive: [1] 99.3% | [2] 101% | [3] 98.6% | [4] 101% | [5] 106% | [6] 95.4% | [7] 88.3% | [8] 98.7% | [9] 101% | [10] 102% | [11] 95% | [12] 95.2% | [13] 96.6% | [14] 94.1% | [15] 91.3% | [16] 99% | [17] 94.3% | [18] 102% | [19] 97.3%

CCN(CC)CCCC(C)NCc1ccccc1 (centres undefined)
inactive: [1] 101% | [2] 109% | [3] 88.1% | [4] 108% | [5] 106% | [6] 85.1% | [7] 73.3% | [8] 99.5% | [9] 89.8% | [10] 97.8% | [11] 118% | [12] 91.1% | [13] 105% | [14] 135% | [15] 100% | [16] 101% | [17] 102% | [18] 102% | [19] 91.4%

CCCc1nc2ccccn2c1Nc1ccc(C(=O)NO)cc1
inactive: [1] 61.4% | [2] 92.6% | [3] 97.4% | [4] 90.4% | [5] 85.9% | [6] 103% | [7] 64.9% | [8] 97.1% | [9] 95.5% | [10] 88.3% | [11] 89.5% | [12] 86.7% | [13] 111% | [14] 96% | [15] 94.2% | [16] 93.8% | [17] 99.3% | [18] 76.1% | [19] 89.6%

C[C@@H]1CC[C@@H]2[C@@H]1[C@H](OC(=O)c1ccc3ccccc3c1)[C@]1(C3CCCCC3)C[C@@H](OC(=O)CO)[C@@]2(C)O1
active: [9] -7.27% | [14] 8.34%
inactive: [1] 65.1% | [2] 51.8% | [3] 81.5% | [4] 68% | [5] 49.9% | [6] 34.9% | [7] 49.4% | [8] 48.8% | [10] 72.1% | [11] 39.6% | [12] 99.9% | [13] 63.1% | [15] 31.4% | [16] 68.2% | [17] 90.2% | [18] 63.3% | [19] 61.4%

c1ccc2c(c1)ncn2-c1nc2ccccc2n2c1nc1ccccc12
inactive: [1] 67.1% | [2] 78.4% | [3] 62.9% | [4] 50.1% | [5] 52.1% | [6] 88.5% | [7] 81.6% | [8] 81.7% | [9] 98.3% | [10] 89% | [11] 82.9% | [12] 128% | [13] 80.7% | [14] 88.8% | [15] 94.3% | [16] 90.2% | [17] 79.8% | [18] 104% | [19] 91.1%

O=C(/C=C/C12c3ccccc3C(c3ccccc31)C1C(=O)NC(=O)C12)c1ccccc1 (centres undefined)
active: [1] 6.51% | [5] 1.66% | [6] 3.17% | [14] -13.1%
inactive: [2] 11% | [3] 17.6% | [4] 34.8% | [7] 39.1% | [8] 26.3% | [9] 27.1% | [10] 19.4% | [11] 13.5% | [12] 47.5% | [13] 14% | [15] 29.6% | [16] 28.2% | [17] 18.5% | [18] 46.6% | [19] 19.6%
